For assay [1], the system named is Plasmodium falciparum Sir2 (PF13_0152, Sir2A). Description: Plasmodium falciparum Sir2A binding compounds – biochemical, small-molecule microarray, 635 nm fluorescence, primary screen (AID 1098).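 Further: score merges spot fluorescence intensity with its signal-to-noise ratio.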 Particulars: fluorescence 635 nm, higher = more signal.
Assay [2] in a line: probe aDKK1 binding to arrayed compounds – biochemical, biotinylated probe, 635/667 nm fluorescence, primary screen (AID 1099).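 Further: score merges 667nm spot fluorescence with signal to noise across triplicate slides.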 The conditions noted are these: small-molecule microarray, higher = more signal.
Assay [3] can be described thus: probe aCHRDL2 binding to arrayed compounds – biochemical, biotinylated probe, 635/667 nm fluorescence, primary screen (AID 1100). The conditions noted are these: small-molecule microarray, higher = more signal.
Assay [4] is described as follows: change in splice reporter luminescence, either direction, cell-based, HEK293, spliceosome inhibition project, primary screen (AID 1101).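 Further: HEK293 cells carrying a splicing-competent luciferase reporter gene; test concentration not given here.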 Particulars: HEK293 splicing luciferase reporter, 24 h, higher = more signal, called active from +8 up or from −8 down.
Assay [5] has as its target Fibroblast growth factor 10 (Homo sapiens) (UniProt O15520). Description: compounds binding fibroblast growth factor 10 – biochemical, small-molecule microarray, 635 nm fluorescence, primary screen (AID 1102). The conditions noted are these: FGF10 binding, fluorescence 635 nm, higher = more signal.
Assay [6] has as its system glycogen synthase kinase-3 (GSK3A per assay name; protocol says GSK3B). Description: compounds binding glycogen synthase kinase-3 – biochemical, small-molecule microarray, 635 nm fluorescence, GSK3A, primary screen (AID 1103). Further: the record names both GSK3A and GSK3B. Particulars: fluorescence 635 nm, higher = more signal.
The target of assay [7] is Epidermal growth factor receptor (Homo sapiens) (UniProt P00533). Description: compounds binding epidermal growth factor receptor – biochemical, small-molecule microarray, 635 nm fluorescence, primary screen (AID 1104).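 Further: score merges 667 nm emission intensity with spot signal to noise over triplicate slides.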 The conditions noted are these: EGFR binding, higher = more signal.
Assay [8] concerns the target Follistatin-related protein 3 (Homo sapiens) (UniProt O95633). Description: compounds binding follistatin-related protein 3 – biochemical, small-molecule microarray, 635 nm fluorescence, primary screen (AID 1105).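 Further: score merges emission near 667 nm and signal to noise per printed spot across three slides.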 The conditions noted are these: FSTL3 binding, higher = more signal.
Assay [9] concerns the target Dickkopf-related protein 1 (Homo sapiens) (UniProt O94907). Description: small molecules binding DKK1 protein – biochemical, small-molecule microarray, 635 nm fluorescence scan, primary screen (AID 1106).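 Further: score merges emission near 667 nm with signal to noise over three replicate slides.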 The conditions noted are these: higher = more signal.
Assay [10] concerns Inhibin beta A chain (activin A). Description: small molecules binding activin A – biochemical, small-molecule microarray, 635 nm fluorescence scan, primary screen (AID 1107).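 Further: mouse activin A protein probed at 4.33 µg/mL on printed slides; score merges bound-protein fluorescence near 667 nm with spot signal-to-noise.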 The conditions noted are these: INHBA, higher = more signal.
Assay [11] deals with Human papillomavirus type 1a protein E7 (residues 44-93). Description: small molecules binding HPV E7 44-93 – biochemical, small-molecule microarray, residues 44-93, 635 nm fluorescence, primary screen (AID 1108).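 Further: E7 fragment applied at 1 µg/mL in TBST for 1 h at 4 C; score combines spot fluorescence with its signal to noise ratio.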 The conditions noted are these: fluorescence 635 nm, higher = more signal.
Assay [12] is described as follows: hepatitis C replication reporter changes, two-sided – Huh7 cells, luciferase reporter, HCV replication inhibitor project, primary screen (AID 1109).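 Further: huh7 hepatoma cells harbouring a luciferase neomycin HCV replicon reporter; luciferase luminescence as measure of HCV replicon replication; test concentration not given here.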 The conditions noted are these: Huh7 HCV replicon luciferase reporter, 48 h; higher = more signal.
The target of assay [13] is Left-right determination factor 2 (Homo sapiens) (UniProt O00292). Description: small molecules binding LEFTY2 protein – biochemical, small-molecule microarray, 635 nm fluorescence scan, primary screen (AID 1110). The conditions noted are these: higher = more signal.
Assay [14] has as its target Calmodulin-1 (Homo sapiens) (UniProt P0DP23). Description: small molecules binding calmodulin-1 with EGTA – biochemical, small-molecule microarray, Cy5-labelled CALM1, profiling panel (AID 1111).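 Further: labelled calmodulin applied in Tris saline Tween buffer holding calcium plus EGTA and DTT.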 The conditions noted are these: Cy5-CALM1 binding fluorescence, higher = more signal.
Assay [15] shares this target. Description: small molecules binding Ca-loaded calmodulin-1 – biochemical, small-molecule microarray, Cy5-labelled CALM1, plus calcium, artefact control for SMM control-protein annotation, profiling panel (AID 1112).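 Further: score merges spot fluorescence with signal to noise from triplicate slides.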 Particulars: Cy5-CALM1 binding fluorescence, higher = more signal.
A short description of assay [16]: probe aWnt5a binding to arrayed compounds – biochemical, biotinylated probe, 635/667 nm fluorescence, primary screen (AID 1113).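 Further: score merges 667 nm fluorescence intensity with signal-to-noise per printed feature.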 Particulars: small-molecule microarray, higher = more signal.
Assay [17] can be described thus: probe aShh binding to arrayed compounds – biochemical, biotinylated probe, 635/667 nm fluorescence, primary screen (AID 1114).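 Further: probe is biotin-labelled aShh protein from a stem cell growth factor screen; measures binding of labelled protein to compounds printed on the slide; score merges feature fluorescence at 667 nm with signal-to-noise.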 Particulars: small-molecule microarray, higher = more signal.
Assay [18] in a line: probe aNog binding to arrayed compounds – biochemical, biotinylated probe, 635/667 nm fluorescence, primary screen (AID 1115).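 Further: probe is biotinylated aNog protein used at 0.15 µg/mL for 1 h at 4 C; z-score combines 667 nm fluorescence of each spot with its signal to noise.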 The conditions noted are these: small-molecule microarray, higher = more signal.
Assay [19] addresses Torsin-1A-interacting protein 1 (Homo sapiens) (UniProt Q5JTV8). Description: compound microarray binding of lysate hLAP1 – cell lysate, small-molecule microarray, COS7 lysate, 635/667 nm fluorescence, primary screen (AID 1116). The conditions noted are these: 635 nm fluorescence, higher = more signal.
Assay [20] has as its target Alpha-bungarotoxin (Bungarus multicinctus) (UniProt P60615). Description: compounds binding labelled alpha-BTX control protein – biochemical, small-molecule microarray, Alexa647 label, 635/667 nm fluorescence, artefact control for SMM control protein annotation, profiling panel (AID 1117). Particulars: alpha-BTX-A647 binding fluorescence, higher = more signal.

Calls of active or inactive are those of the source.

The source of these data is PubChem BioAssay.

Chain of Alpha-bungarotoxin (Bungarus multicinctus) (P60615 whole entry, looked up): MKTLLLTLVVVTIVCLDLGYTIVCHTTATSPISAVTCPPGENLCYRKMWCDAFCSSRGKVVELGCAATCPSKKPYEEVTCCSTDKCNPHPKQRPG
Chain of Torsin-1A-interacting protein 1 (Homo sapiens) (Q5JTV8 whole entry, looked up): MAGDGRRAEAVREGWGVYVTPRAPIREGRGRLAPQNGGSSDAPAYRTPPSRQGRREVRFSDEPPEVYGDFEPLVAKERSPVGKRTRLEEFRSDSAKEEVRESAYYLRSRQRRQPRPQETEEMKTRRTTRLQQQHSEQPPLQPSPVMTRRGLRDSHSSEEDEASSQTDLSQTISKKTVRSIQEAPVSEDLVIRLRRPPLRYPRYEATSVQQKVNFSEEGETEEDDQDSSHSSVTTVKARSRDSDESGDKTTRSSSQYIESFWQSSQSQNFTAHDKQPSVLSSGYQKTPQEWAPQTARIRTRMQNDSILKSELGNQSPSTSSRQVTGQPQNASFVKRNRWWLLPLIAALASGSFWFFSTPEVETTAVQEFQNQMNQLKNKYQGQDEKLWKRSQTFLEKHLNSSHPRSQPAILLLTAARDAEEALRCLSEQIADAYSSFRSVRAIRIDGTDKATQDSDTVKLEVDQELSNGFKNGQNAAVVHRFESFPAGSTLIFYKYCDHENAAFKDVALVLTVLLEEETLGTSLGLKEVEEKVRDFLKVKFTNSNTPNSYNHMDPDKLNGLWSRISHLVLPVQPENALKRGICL
Chain of Follistatin-related protein 3 (Homo sapiens) (O95633 whole entry, looked up): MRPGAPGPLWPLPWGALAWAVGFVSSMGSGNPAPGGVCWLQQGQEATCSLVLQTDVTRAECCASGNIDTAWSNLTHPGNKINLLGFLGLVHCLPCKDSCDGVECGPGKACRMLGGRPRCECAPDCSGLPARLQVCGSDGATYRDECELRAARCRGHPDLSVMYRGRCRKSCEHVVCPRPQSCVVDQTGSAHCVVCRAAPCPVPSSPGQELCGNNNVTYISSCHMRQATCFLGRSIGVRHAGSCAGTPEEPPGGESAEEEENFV
Chain of Fibroblast growth factor 10 (Homo sapiens) (O15520 whole entry, looked up): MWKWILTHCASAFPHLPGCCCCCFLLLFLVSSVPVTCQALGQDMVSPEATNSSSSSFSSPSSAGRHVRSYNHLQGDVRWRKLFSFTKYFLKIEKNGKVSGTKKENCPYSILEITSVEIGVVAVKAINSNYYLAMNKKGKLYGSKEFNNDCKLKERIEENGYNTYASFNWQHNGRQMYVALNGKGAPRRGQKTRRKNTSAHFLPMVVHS
Chain of Left-right determination factor 2 (Homo sapiens) (O00292 whole entry, looked up): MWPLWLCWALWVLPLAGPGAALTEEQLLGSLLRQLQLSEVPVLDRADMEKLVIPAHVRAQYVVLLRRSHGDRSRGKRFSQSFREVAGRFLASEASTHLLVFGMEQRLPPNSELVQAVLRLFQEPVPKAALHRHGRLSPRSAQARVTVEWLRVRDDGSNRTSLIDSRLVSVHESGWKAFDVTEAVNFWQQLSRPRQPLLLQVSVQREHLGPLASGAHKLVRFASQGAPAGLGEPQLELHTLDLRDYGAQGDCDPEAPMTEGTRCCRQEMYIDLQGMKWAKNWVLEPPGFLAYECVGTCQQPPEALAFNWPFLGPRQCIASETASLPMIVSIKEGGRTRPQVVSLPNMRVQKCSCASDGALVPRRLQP
Chain of Dickkopf-related protein 1 (Homo sapiens) (O94907 whole entry, looked up): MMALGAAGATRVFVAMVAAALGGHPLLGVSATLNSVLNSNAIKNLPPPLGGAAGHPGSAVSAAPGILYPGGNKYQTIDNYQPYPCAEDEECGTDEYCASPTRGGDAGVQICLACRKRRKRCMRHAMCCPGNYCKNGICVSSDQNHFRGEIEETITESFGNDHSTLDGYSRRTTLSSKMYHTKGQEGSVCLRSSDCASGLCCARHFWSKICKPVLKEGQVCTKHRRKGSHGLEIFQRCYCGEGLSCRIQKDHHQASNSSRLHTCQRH
Chain of Epidermal growth factor receptor (Homo sapiens) (P00533 whole entry, looked up): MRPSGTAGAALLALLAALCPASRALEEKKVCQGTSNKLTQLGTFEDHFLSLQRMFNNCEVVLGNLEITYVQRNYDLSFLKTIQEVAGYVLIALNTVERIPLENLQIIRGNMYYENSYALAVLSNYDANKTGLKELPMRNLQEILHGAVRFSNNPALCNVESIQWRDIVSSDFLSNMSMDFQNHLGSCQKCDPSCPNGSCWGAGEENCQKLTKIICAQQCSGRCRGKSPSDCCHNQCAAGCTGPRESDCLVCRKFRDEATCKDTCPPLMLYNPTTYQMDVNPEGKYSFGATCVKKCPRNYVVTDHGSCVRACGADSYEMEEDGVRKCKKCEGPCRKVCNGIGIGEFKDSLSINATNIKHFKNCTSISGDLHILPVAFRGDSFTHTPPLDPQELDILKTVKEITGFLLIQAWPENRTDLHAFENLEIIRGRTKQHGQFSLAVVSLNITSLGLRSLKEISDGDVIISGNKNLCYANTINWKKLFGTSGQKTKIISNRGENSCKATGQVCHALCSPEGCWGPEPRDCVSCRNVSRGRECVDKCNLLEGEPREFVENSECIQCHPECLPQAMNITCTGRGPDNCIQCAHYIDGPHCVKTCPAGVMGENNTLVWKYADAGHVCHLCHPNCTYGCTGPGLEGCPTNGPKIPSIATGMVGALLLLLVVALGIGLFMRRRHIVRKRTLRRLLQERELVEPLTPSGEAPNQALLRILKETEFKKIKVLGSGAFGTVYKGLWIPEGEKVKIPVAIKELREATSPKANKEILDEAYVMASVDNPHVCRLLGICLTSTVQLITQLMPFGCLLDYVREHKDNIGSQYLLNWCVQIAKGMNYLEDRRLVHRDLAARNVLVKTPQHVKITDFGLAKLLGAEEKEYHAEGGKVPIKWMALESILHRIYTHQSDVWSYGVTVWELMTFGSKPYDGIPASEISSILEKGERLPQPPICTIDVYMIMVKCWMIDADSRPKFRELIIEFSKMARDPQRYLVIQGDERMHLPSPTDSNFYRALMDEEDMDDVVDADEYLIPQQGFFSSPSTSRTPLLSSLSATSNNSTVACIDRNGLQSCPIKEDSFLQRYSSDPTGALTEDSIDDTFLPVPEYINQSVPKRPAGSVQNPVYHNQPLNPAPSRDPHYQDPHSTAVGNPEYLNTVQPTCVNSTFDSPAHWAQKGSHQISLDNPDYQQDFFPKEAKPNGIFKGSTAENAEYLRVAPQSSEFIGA

Consider `C[C@H]1C2[C@H](Cc3ccccc3)NC(=O)[C@]23C(=O)N[C@H](Cc2ccccc2)C(=O)N[C@H](Cc2ccccc2)C(=O)NC/C=C/CCC/C=C/C3[C@@H]2O[C@]12C` (stereo not given in full), for which the composite z-score was 1.17 in assay [1]; -0.319 in [2]; -0.327 in [3]; 0.398 in assay [5]; 0.309 in assay [6]; 0.17 in [7]. Besides, the composite z-score is 1.4 in [8]; 0.54 in [9]; 0.645 in [10]; 1.39 in [11]; -0.0974 in assay [13]; -0.343 in assay [14]. The composite z-score is -1.28 in assay [15]; -0.124 in [16]; -0.123 in assay [17]; -0.0662 in [18]; -0.564 in [19]; 0.617 in assay [20]. Further, the z-score is -0.549 (inactive) in assay [4] and 0.554 in assay [12].
As to `C=CCN1Cc2ccccc2C[C@@]2(COC(c3ccc(OCCCO)cc3)=N2)C1=O`, the composite z-score was found to be 1.03 in [1]; 1.02 in [2]; 1.15 in assay [3]; 0.489 in [5]; 0.597 in assay [6]; 0.437 in assay [7]. Besides, the composite z-score in assay [8] came out at 0.68; in assay [9], 0.644; in assay [10], 1.59; in assay [11], 1.42; in assay [13], 0.588; in assay [14], 0.175. For the same compound, the composite z-score was -0.583 in assay [15]; 0.0633 in assay [16]; 0.13 in [17]; 0.373 in assay [18]; 1.33 in [19]; 0.34 in assay [20]. Further, the z-score is -1.13 (inactive) in [4] and -0.908 in [12].
As to `COCCOC(=O)N1C(=O)[C@@]2(c3ccccc31)[C@H](C(=O)N1CCCCCCC1)[C@H]1C(=O)O[C@H](c3ccccc3)[C@H](c3ccccc3)N1[C@@H]2c1ccccc1OCCO`, the composite z-score in assay [1] came out at 1.72; in [2], 2.76; in [3], 1.66; in assay [5], 1.09; in assay [6] it was 1.29; in assay [7], 1. The composite z-score was 1.52 in assay [8]; 1.5 in [9]; 2.02 in assay [10]; 1.36 in assay [11]; 0.941 in assay [13]; 2.43 in assay [14]. In addition, the composite z-score in assay [15] was determined as 1.43; in assay [16], 0.883; in assay [17], 2.65; in assay [18], 2.48; in assay [19], 4.19; in assay [20], 2.36. In addition, the z-score is -0.0563 (inactive) in [4] and -1.78 in [12].
Turning to `Oc1ccc2cc[n+](Cc3cccc(OC(F)(F)F)c3)cc2c1`, the composite z-score was 1.36 in assay [1]; -0.319 in assay [2]; -0.576 in [3]; 0.837 in assay [5]; -0.477 in [6]; 1.2 in assay [7]. Further, the composite z-score in assay [8] was 1.24; in [9] it was 0.732; in assay [10], 0.826; in assay [11] it was -0.112; in assay [13], 0.939; in assay [14] it was -0.582. Moreover, the composite z-score in assay [15] was -0.77; in assay [16] it was -0.152; in assay [17], 0.0515; in assay [18] it was -0.85; in [19], -0.0554; in assay [20] it was 0.266. Besides, the z-score in [4] was 0.609 (inactive); in [12], -0.114.
Take `CCCC[C@H]1C[C@@H]1[C@@H]1N(P(=O)(c2ccccc2)c2ccccc2)[C@](CO)(c2ccccc2)CC12CC2`: the composite z-score is 1.09 in assay [1]; 0.639 in [2]; 1.01 in assay [3]; 0.104 in assay [5]; -0.571 in assay [6]; -0.395 in assay [7]. Besides, the composite z-score is -0.177 in assay [8]; -1.47 in [9]; 0.846 in assay [10]; 0.992 in assay [11]; -1.58 in assay [13]; 1.85 in assay [14]. The composite z-score is 1.08 in assay [15]; 0.188 in assay [16]; 0.562 in [17]; 1.75 in assay [18]; 0.0187 in assay [19]; -0.0785 in assay [20]. In addition, the z-score is -4.35 (inactive) in assay [4] and -2.4 in [12].
Turning to `[N-]=[N+]=Nc1ccccc1[C@H]1OC(c2ccc(OCCCO)cc2)=N[C@@]1(CCS(=O)(=O)c1ccccc1)C(=O)N1CCOCC1`, the composite z-score in assay [1] came out at 1.5; in assay [2], 1.8; in assay [3], 1.46; in assay [5] it was 1.26; in [6] it was 1.16; in assay [7], 0.211. In addition, the composite z-score in assay [8] was 0.924; in [9] it was -0.169; in assay [10], 0.891; in assay [11] it was 0.946; in assay [13], 0.52; in assay [14], 2.15. Further, the composite z-score stood at 1.24 in [15]; 0.318 in assay [16]; 1.39 in assay [17]; 1.28 in assay [18]; 2.1 in assay [19]; 3.35 in assay [20]. Moreover, the z-score was -0.829 (inactive) in assay [4] and 0.384 in assay [12].
With `C=CCN1Cc2ccccc2C[C@]2(N=C(c3ccc(OCCCO)cc3)O[C@@H]2c2ccccc2)C1=O`, the composite z-score in [1] was 0.761; in [2], -0.0119; in assay [3], 0.311; in assay [5], 1.08; in [6], 1.29; in assay [7] it was 0.734. In addition, the composite z-score stood at 1.25 in assay [8]; 0.838 in [9]; 1.31 in assay [10]; 1.18 in assay [11]; 0.915 in [13]; 0.054 in [14]. Moreover, the composite z-score in [15] is -0.83; in assay [16], -0.006; in assay [17] it was -0.0119; in [18], 0.838; in assay [19], 2.68; in assay [20], 1.03. Also, the z-score in assay [4] was -1.44 (inactive); in [12] it was -2.51.
